Results as given in the supplement of paper PMC6658780.
Counter-ions that a name gives are not always drawn. ± gives the standard deviation of the averaged measurements.

tested on: Escherichia coli ATCC BAA-2469; experiment: percent growth inhibition of drug + antibiotic vs DMSO control; higher = more growth inhibition; details: antibiotic (0.125x MIC): ciprofloxacin; 7 µM
Method: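 Prestwick drugs tested at 20 uM and 7 uM with an antibiotic at 0.125x MIC (16 mg/L when MIC >128 mg/L) against E. coli ATCC BAA-2469 (NDM-1) in CAMHB, 384-well plates, duplicate runs. Percent growth inhibition was computed from OD600 (24 h minus 0 h) relative to DMSO wells. Drug + DMSO-only wells are also given. […]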

Row | Structure (SMILES) | percent growth inhibition [%]
1 | NCC1(CC(=O)O)CCCCC1 [Gabapentin] | 4.43 ± 4.2
2 | O=C([O-])c1ccccc1-c1c2cc(Br)c(=O)cc-2oc2[c]([Hg+])c([O-])c(Br)cc12.[Na+].[Na+].[OH-] [Merbromin] | 0.00817 ± 2.1

same assay, conditions: antibiotic (0.125x MIC): ciprofloxacin; 20 µM

Row | Structure (SMILES) | percent growth inhibition [%]
3 | NCC1(CC(=O)O)CCCCC1 [Gabapentin] | 9.67 ± 14

same assay, conditions: antibiotic (0.125x MIC): gentamicin; 7 µM

Row | Structure (SMILES) | percent growth inhibition [%]
4 | O=C(CCCN1CCC2(CC1)C(=O)NCN2c1ccccc1)c1ccc(F)cc1 [Spiperone] | 7.21 ± 1
5 | C[C@]12CC[C@H](O)C[C@@H]1CC[C@@H]1[C@@H]2CC[C@]2(C)C(=O)CC[C@@H]12 [Epiandrosterone] | 0.433 ± 1.2

same assay, conditions: antibiotic (0.125x MIC): meropenem; 7 µM

Row | Structure (SMILES) | percent growth inhibition [%]
6 | NCC1(CC(=O)O)CCCCC1 [Gabapentin] | -2.95 ± 1.7
7 | O=C([O-])c1ccccc1-c1c2cc(Br)c(=O)cc-2oc2[c]([Hg+])c([O-])c(Br)cc12.[Na+].[Na+].[OH-] [Merbromin] | 0.439 ± 4

same assay, conditions: antibiotic (0.125x MIC): meropenem; 20 µM

Row | Structure (SMILES) | percent growth inhibition [%]
8 | CN1[C@@H]2CC[C@H]1C[C@@H](OC(=O)C(CO)c1ccccc1)C2 (some centres undefined) [Atropine sulfate monohydrate] | 0.268 ± 1.2
9 | Oc1cc(Cl)ccc1Oc1ccc(Cl)cc1Cl [Triclosan] | 97 ± 4.5
